This is an account of results in PMC7819943, “Rice protein-binding microarrays: a tool to detect cis-acting elements near promoter regions in rice”.

Whole data set: some 68,000 sequences, median “fluorescence intensity (a.u.)” near 9,100, cut for the highest 2% near 16,000. Shown is part of a subset that was picked to be rich in the highest values.

The target in the assay is OsWRKY34 (Oryza sativa, UniProt Q0JBA9 1-250). In words: protein-binding microarray (RPBM); PBS, 2% BSA, 51.3 ng/ul salmon testes DNA, 50 uM zinc acetate, 200 nM TF, 25 C, 1 h; high values mean tight binding. The conditions noted are these: protein: recombinant; tags: N-terminal polyhistidine and DsRed monomer fusion (pET32a); label: CyDye5-dUTP incorporated in the synthesized complementary strand; 3' TTTTT single-stranded linker to array surface; dsDNA, one strand shown. The procedure, abridged: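 A custom Agilent array was converted to double-stranded form by primer extension with Cy5-dUTP and blocked with 2% BSA. Protein at 200 nM in PBS with 2% BSA, salmon testes DNA and 50 µM zinc acetate was applied for 1 h at 25 °C, followed by washing. The proteins were polyhistidine–DsRed N-terminal fusions of transcription factors, expressed in E. coli BL21-CodonPlus and Ni–NTA-purified. The binding signal is per-feature fluorescence intensity (arbitrary units) from an Axon 4000B scanner.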
Chain of OsWRKY34 (Q0JBA9 entry or part of it): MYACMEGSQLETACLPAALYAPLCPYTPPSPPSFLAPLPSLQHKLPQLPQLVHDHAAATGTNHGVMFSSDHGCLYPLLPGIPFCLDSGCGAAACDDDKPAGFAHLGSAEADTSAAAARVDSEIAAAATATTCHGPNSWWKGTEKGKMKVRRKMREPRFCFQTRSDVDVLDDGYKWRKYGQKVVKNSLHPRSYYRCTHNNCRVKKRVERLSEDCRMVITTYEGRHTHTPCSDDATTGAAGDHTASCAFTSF
As to “CTATTTTGGCCACTCGGGAGATGGTGTTGTTTCTGAATTTCGGAGTCACCTAGTGCAG”, the binding signal is 8180 fluorescence intensity (a.u.).

In the case of “GAGGTTAGCTCGCCTCTGATTGGGTTGGTTGGGTGGTCGGCGGAGTCACCTAGTGCAG”, the binding signal was 10100 fluorescence intensity (a.u.).

Consider “GTTTATAAACTTAGTCAAACTTGAAACAGTTTGACTTTGACGGAGTCACCTAGTGCAG”, for which the binding signal is 12400 fluorescence intensity (a.u.).

Take “AATGTATGACGCCGTTGACTTTTTGACCAACGTTTGACTACGGAGTCACCTAGTGCAG”: the binding signal is 36100 fluorescence intensity (a.u.).

For the sequence “GGCTTTTGGTTTCTTGGTGGTTGTGGATTTTTTTTTTTTGCGGAGTCACCTAGTGCAG”, the binding signal is 12300 fluorescence intensity (a.u.).

On to “CCCTATCCATTAATTACTCGCTTCGTGGTCGGAATCCATGCGGAGTCACCTAGTGCAG”, for which the binding signal was 8200 fluorescence intensity (a.u.).

As to “TTTATTTCCTAGATTAATTCTGATATGTTTCTATGTTTTACGGAGTCACCTAGTGCAG”, the binding signal is 9260 fluorescence intensity (a.u.).

Consider “TATATATATATATATATATATATATATATATATGGAGTATCGGAGTCACCTAGTGCAG”, for which the binding signal is 24600 fluorescence intensity (a.u.).

On to “AGAGAGAGGTTGCTGTTTCGATGCGTATTTCTGCAGCTTTCGGAGTCACCTAGTGCAG”, for which the binding signal was 10100 fluorescence intensity (a.u.).

Turning to “CACTAATTGATCAATTGCACAACAAATTGCTTGAATAACGCGGAGTCACCTAGTGCAG”, the binding signal was 65500 fluorescence intensity (a.u.).

As for “ATGTCTGTATCTGTTATTGTTTCTATTGTGTCTGATCCAACGGAGTCACCTAGTGCAG”, the binding signal is 8980 fluorescence intensity (a.u.).

As to “CGGGGCGGCTGGCTTGACGCGTCATCTTCCCCGCGAAAATCGGAGTCACCTAGTGCAG”, the binding signal was 14000 fluorescence intensity (a.u.).

On to “CTTTTTAGCATATGTTTGACCGTTTGTCTTATTTAAAATACGGAGTCACCTAGTGCAG”, for which the binding signal was 9700 fluorescence intensity (a.u.).

As for “TCCACCTCCTAGCGAAATGCATGGTTGGCCAAACAACACACGGAGTCACCTAGTGCAG”, the binding signal is 8300 fluorescence intensity (a.u.).

Regarding “CTTTCTTTGACTGTTGCCTTTTATTTTGTGCAGGTTGTATCGGAGTCACCTAGTGCAG”, the binding signal was 11300 fluorescence intensity (a.u.).

For “TTTTTTTCTGGGGTTGCTTAGAATGGTACTAACTATGATTCGGAGTCACCTAGTGCAG”, the binding signal was 8900 fluorescence intensity (a.u.).

Consider “CAGATGGTCTGGTGGTCGGCGGAGGTCCCGGCGCGCGCGTCGGAGTCACCTAGTGCAG”, for which the binding signal is 8360 fluorescence intensity (a.u.).

For the sequence “CTCGTGGTCAAATCTGAATATCCGATACTTCCGTTTCAAACGGAGTCACCTAGTGCAG”, the binding signal is 8300 fluorescence intensity (a.u.).

“TTCTTTTTTTGGCTTCCTTTTTTTTGTGTGTATATATGTACGGAGTCACCTAGTGCAG”: the binding signal was 13700 fluorescence intensity (a.u.).

With “CCAGACAGCTTCAGTTTGCAACGTACCCAAGTAAGAAACACGGAGTCACCTAGTGCAG”, the binding signal is 9150 fluorescence intensity (a.u.).

In the case of “CCCGCTTCTTCCCCGCTGCTTGAATCAGTCGTATCCTCACCGGAGTCACCTAGTGCAG”, the binding signal was 11400 fluorescence intensity (a.u.).

As to “TCCTTGTATGAATCCATTGCCTTGCTTCTGCTTGCCCATTCGGAGTCACCTAGTGCAG”, the binding signal was 8530 fluorescence intensity (a.u.).

In the case of “GGCCCTGAGCTCTCTCTTGCTGCTTCTTTTAATGGGTTTTCGGAGTCACCTAGTGCAG”, the binding signal was 9680 fluorescence intensity (a.u.).
